In the library only some 1.6% were active in any assay of this set; here they are far more common.
KCNQ2 enhance – KCNQ2 (rat) channel potentiation; CHO-K1 KCNQ2, FluxOR thallium flux fluorescence; active compounds read high; B-score at 10 µM; 310,000 tested, 0.54% active; AID 2239;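 active means fluorescence ratio B-score at least 3 SD of library B-scores, with initial fluorescence B-score within 3 of them, cut at about 5.3 in these data; same plate scores as AID 2156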;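 further: B-score of peak minus minimum over baseline fluorescence ratio after K+ and Tl+ stimulus; positive B-score means potentiation of KCNQ2 with more thallium influx and brighter signal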
KCNQ2 inh – inhibitors of rat KCNQ2 potassium channel | B-score at 10 µM | O88943 | CHO-K1 KCNQ2, FluxOR thallium flux, 20 min; active compounds read low | 310,000 tested, 1.1% active;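 active means fluorescence ratio B-score at most minus 3 library SDs, with starting brightness B-score within 2 library SDs, cut at about -5.5 in these data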
KCNQ2 inh conf – rat KCNQ2 channel inhibition, confirmatory screen; shares compounds with KCNQ2 inh; KCNQ2-expressing cells, thallium flux; active compounds read low; activity change, negative = inhibition, % at 10 µM; 1,000 tested, 57% active; AID 493025;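 further: 0% = vehicle wells and values are ratio percent relative to vehicle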
KCNQ1 spec – human KCNQ1 activity in KCNQ2 inhibitor specificity screen | shares compounds with KCNQ2 inh | KCNQ1-expressing cells, FluxOR thallium flux fluorescence; active compounds read low | activity change, negative = inhibition, % at 10 µM | 1,000 tested, 15% active;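 active means activity change at least 3 SD of negative controls below their mean in both duplicate wells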;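 further: CHO cells stably transfected with KCNQ1 and depolarized by potassium stimulus; peak minus minimum fluorescence over baseline after thallium addition; 0% = vehicle negative control and -100% = blank without thallium stimulus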
CHO Tl ctr – activity in parental CHO cells lacking KCNQ2; shares compounds with KCNQ2 inh; thallium flux counter-screen; active compounds read low; activity change, % at 10 µM; 1,000 tested, 14% active; AID 493029;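 further: 0% = vehicle negative controls with stimulus buffer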
KCNQ2 inh confirm – blocks rat KCNQ2 current in automated patch clamp | shares compounds with KCNQ2 inh | KCNQ2-expressing cells | calls only at 10 µM | 550 tested, 49% active
Kir21 confirm – confirmation of mouse Kir2.1 potassium channel inhibitors; shares compounds with KCNQ2 enhance; Kir2.1-expressing cells, FluxOR thallium flux fluorescence; active compounds read low; Tl flux remaining, % of negative control (active compounds read low), % at 10 µM; 2,300 tested, 41% active; AID 2032;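 active means Primary-screen hit whose thallium flux fell at least 3 control SD below untreated wells in both duplicates, with normal baseline fluorescence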;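 further: 0% = blank wells without stimulus and 100% = stimulated no-compound controls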
Target sequence (P35561 whole entry, looked up): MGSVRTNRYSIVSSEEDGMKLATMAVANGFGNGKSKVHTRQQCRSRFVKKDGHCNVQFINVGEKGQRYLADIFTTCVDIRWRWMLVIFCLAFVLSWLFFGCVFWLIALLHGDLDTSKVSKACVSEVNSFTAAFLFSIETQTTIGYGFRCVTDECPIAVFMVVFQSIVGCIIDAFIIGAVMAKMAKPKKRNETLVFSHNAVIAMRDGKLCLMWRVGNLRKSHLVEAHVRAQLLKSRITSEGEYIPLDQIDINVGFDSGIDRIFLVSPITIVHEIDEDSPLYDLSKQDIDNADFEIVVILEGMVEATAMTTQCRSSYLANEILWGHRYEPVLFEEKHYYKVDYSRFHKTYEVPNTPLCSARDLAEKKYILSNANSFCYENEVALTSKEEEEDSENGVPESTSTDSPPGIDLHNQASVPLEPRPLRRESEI
HEK293 ctr – counter-screen for Kir2.1 inhibitors: effect in parental HEK293 cells; AID 2105; shares compounds with KCNQ2 enhance; FluxOR thallium flux fluorescence; 0% = unstimulated blank wells; 2,300 tested, 19% active; FluxOR signal as % of negative control (100 = no effect), % at 10 µM;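 active means dye signal at least 3 control SD above or below untreated wells in both duplicates, raw fluorescence within 3, either direction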;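 further: percent is based on the flux ratio of peak minus minimum fluorescence over baseline F0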
Numbers without * were called inactive; i = inactive; x = not tested or not shown; + = active, no number. Unless noted, how the calls were made is not given here.

SMILES | KCNQ2 enhance | KCNQ2 inh | KCNQ2 inh conf | KCNQ1 spec | CHO Tl ctr | others
CCSc1nc2c(c(-c3ccc(C)o3)c1C#N)CCCC2 | x | i | x | x | x
CCn1c(N2CCN(C(=O)C34CC5CC(CC(C5)C3)C4)CC2)nc2ccccc21 | -8.6 | -8.6* | -40%* | -37%* | -36%* | KCNQ2 inh confirm=+
CC(O)CNc1nc2sc3c(c2c(=O)n1Cc1ccco1)CCCCC3 (configuration not stated) | 1 | i | x | x | x
Cc1nc(C)c(C(=O)C2=C(O)C(=O)N(CCN(C)C)C2c2ccccc2)s1 (configuration not stated) | 1.1 | i | x | x | x
Cc1cccc2nc(COc3ccc(Cl)c4cccnc34)cn12 | -9.1 | -9.1* | -29%* | i | i | KCNQ2 inh confirm=+
c1ccc(Cc2nc3ccccc3n2Cc2ccccc2)cc1 | -8.1 | -8.1* | -46%* | -44%* | -36%* | KCNQ2 inh confirm=i;Kir21 confirm=64%*;HEK293 ctr=77%*
Cc1ccc(F)cc1CNC(=O)C1CCC(=O)N(CCc2ccccc2)C1 (configuration not stated) | x | i | x | x | x
COc1ccccc1NC(=O)c1nn(C)c(C(=O)Nc2ccccc2OC)c1[N+](=O)[O-] | x | i | x | x | x
CCn1cc(CN2CCN(Cc3ccc(OC)c(C)c3C)C(CCO)C2)c(C)n1 (configuration not stated) | 0.78 | i | x | x | x
COc1ccsc1NC(=O)OCc1ccc(Cl)cc1 | x | i | x | x | x
Nc1nnc(Cc2ccc(F)cc2)s1 | 0.37 | i | x | x | x
Cn1c(=O)c(/C=C/c2ccccc2)nc2ccccc21 | x | i | x | x | x
CC[C@@H](C)[C@H](CNC)NC[C@@H](Cc1cccc2ccccc12)NCCc1cccc(C(F)(F)F)c1 | -8.5 | -8.5* | -29%* | i | i | KCNQ2 inh confirm=i;Kir21 confirm=22%*;HEK293 ctr=i
CC(=O)Oc1ccc([C@@H]2COc3c(ccc4c3C=CC(C)(C)O4)C2)c(OC(C)=O)c1 | x | i | x | x | x
Cc1ccc(S(=O)(=O)N/N=C\C=C\c2ccccc2)cc1 | x | i | x | x | x
CC(C)(C)NC(=O)COc1ccc(CNCc2ccccn2)cc1 | x | i | x | x | x
CCn1c(COc2cccc(C)c2)nc2ccccc21 | x | i | x | x | x
O=C(COC(=O)CC12CC3CC(CC(C3)C1)C2)Nc1cccnc1Cl | -7.3 | -7.3* | -38%* | i | i | KCNQ2 inh confirm=+
CC(C)CN(CC(C)C)C(=O)Cc1coc2ccc3ccccc3c12 | -8.4 | -8.4* | -31%* | -28%* | -20%* | KCNQ2 inh confirm=+;Kir21 confirm=i;HEK293 ctr=i
Cc1cc(O)ccc1N1C(=O)c2cccc3cc([N+](=O)[O-])cc(c23)C1=O | x | i | x | x | x
CN(C)/N=C/c1ccc([N+](=O)[O-])cc1[N+](=O)[O-] | x | i | x | x | x
O=C(/C=C/c1cccc(Cl)c1)N1CCC(Cc2ccccc2)CC1 | -11 | -11* | -35%* | -41%* | -34%* | KCNQ2 inh confirm=+
COC(=O)CN(c1ccccc1)S(=O)(=O)c1cc(Br)ccc1OC | 0.07 | i | x | x | x
CN(C)c1ccc(C2OC(=O)C(C)(C)C(=O)C2(C)C)cc1 (configuration not stated) | x | i | x | x | x
CC(COc1ccccc1Cc1ccccc1)N1CCCCC1 (configuration not stated) | 0.23 | i | x | x | x | Kir21 confirm=i;HEK293 ctr=i
SMILES | KCNQ2 enhance | KCNQ2 inh | KCNQ2 inh conf | KCNQ1 spec | CHO Tl ctr | others
N#C/C(=C/c1ccc(N2CCCCC2)o1)c1cccc(F)c1 | x | i | x | x | x
CCOc1ccc(N(C(=O)CNS(=O)(=O)c2ccccc2)C(CC)C(=O)NCc2ccco2)cc1 (configuration not stated) | 1.5 | i | x | x | x
O=C(C1=C[C@@H](c2ccc(C(F)(F)F)cc2)C[C@@H](OCCCCO)O1)N1CCCCCCC1 | x | i | x | x | x
Cc1ccc(C(=O)N/C(=C\c2ccc(-c3ccc(Br)cc3)o2)C(=O)NCCCN(C)C)cc1 | -8.2 | -8.2* | -31%* | i | i | KCNQ2 inh confirm=i;Kir21 confirm=i;HEK293 ctr=i
Brc1csc(C=Nc2ccc3c(c2)OCCOCCOCCOCCO3)c1 | 0.47 | i | x | x | x
C/C(=N\NC(=O)C1CC1)c1ccccc1O | x | i | x | x | x
COc1ccc2c(c1)cc(C(O)c1ccccn1)n2S(=O)(=O)c1ccccc1 (configuration not stated) | x | i | x | x | x
COc1ccc(CNC(=O)C2CCCN(S(=O)(=O)c3ccccc3)C2)cc1 (configuration not stated) | x | i | x | x | x
Cc1ccc(-n2c(C)n[nH]c2=S)cc1C | x | i | x | x | x
Cc1ccccc1-n1c(C)nnc1SCC(=O)NC1CCCc2ccccc21 (configuration not stated) | -7.7 | -7.7* | i | i | i
Cn1c(CN2CCN(c3ccc(Cl)cc3)CC2)nc2ccccc21 | 0.08 | i | x | x | x
O=C(NCC(c1ccco1)N1CCc2ccccc2C1)c1ccc(Cl)cc1 (configuration not stated) | -10 | -10* | -31%* | -30%* | -22%* | KCNQ2 inh confirm=+
Cc1ccc(-c2cc(C(=O)Nc3cccnc3)c3ccccc3n2)o1 | -8.1 | -8.1* | i | i | i
CN(C)C(=O)CSc1nnc(Cc2ccccc2)n1Cc1ccco1 | 0.02 | i | x | x | x
Cc1c(C)n(C(=O)CSc2nc3ccccc3[nH]2)c2ccccc12 | -11 | -11* | -30%* | i | i | KCNQ2 inh confirm=i
CCCN(CCC)C(=O)Cn1c(=O)c2sccc2n2c(=S)sc(-c3ccccc3)c12 | x | i | x | x | x
O=C(CSC1=NCCN1)NC(c1ccccc1)c1ccccc1 | -9.7 | -9.7* | i | i | i
Cc1noc(C)c1CSc1nc2sc(C)c(C)c2c(=O)n1-c1ccccc1 | x | i | x | x | x
Cc1ccc(S(=O)(=O)NN2C(=O)c3ccccc3NC2c2ccccc2)cc1 (configuration not stated) | x | i | x | x | x
CC1CCN(C(=O)Cn2c(=O)n(Cc3ccc4c(c3)OCO4)c(=O)c3ccccc32)CC1 | -7.2 | -7.2* | -31%* | i | i | KCNQ2 inh confirm=+
COc1ccc(-c2cc(C(=O)Nc3ccccc3O)c3ccccc3n2)cc1OC | -6.9 | -6.9* | i | i | i
Cc1cccc(-c2noc(CN(C)S(=O)(=O)c3cc(Cl)ccc3Cl)n2)c1 | -11 | -11* | i | i | i
Cc1oc2cc3oc(=O)c(CCC(=O)NCCCN4CCCC4=O)c(C)c3cc2c1C | x | i | x | x | x
Cc1ccc(-n2c(-c3ccc(Br)cc3)c[n+]3c2CCc2ccc4cccnc4c2-3)cc1 | -12 | -12* | -45%* | -36%* | -30%*
COc1cc([N+](=O)[O-])ccc1NC(=O)CSc1nccn1C | 0.71 | i | x | x | x
